Assay results reported in the supplement of paper PMC12494721.
Structures can show the parent of a compound that is named as a salt.

Experiments:
Settings in all cases: incubation time: 27 h, anaerobic, 37 °C;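 for the amine columns active = adjusted P below 0.05 in both replicates with a change the same way and a mean fold change under 0.8 or over 1.25; inactive = the rest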
[1] = test system: Clostridium sporogenes DSM 1664; test: growth (OD595) fold change vs plate DMSO controls (fold change (ratio)); higher = more growth
Method in brief: (§1)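 Growth is expressed as the fold change relative to the median of the DMSO control wells on each plate. Cultures in mGAM were grown anaerobically in 96-well plates for 27 h at 37 °C, shaken, and read at 595 nm. Readings were blank-subtracted, corrected for compound background with 20 µM compound solutions in water, and converted to OD with a calibration factor of 5. Fold changes above 1.5 were set to NA, and each value is the mean of 2 biological replicates.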

Escherichia coli IAI1 [2] = test: as above
Method in brief: as §1

[3] = test system: Klebsiella aerogenes DSM 30053; test: as above
Method in brief: as §1

[4] = test system: Ruminococcus gnavus DSM 108212; test: as above
Method in brief: as §1

[5] = test system: Klebsiella aerogenes DSM 30053; test: fold change of Histamine concentration vs plate DMSO controls (fold change (ratio)); higher = more amine produced, active = hit call of the paper (significant change in both replicates, either direction)
Method in brief: (§2)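 Each value is the fold change relative to DMSO-only wells on the same plate. Four gut bacterial strains were grown anaerobically in mGAM at 37 °C for 27 h in 80 µL wells, starting at OD 0.1 before a 1:1 dilution, with compounds at 20 µM final (sweeteners 50 µM). Whole cultures were extracted with cold acetonitrile/methanol containing 0.1% formic acid, centrifuged, and amines were quantified by LC–triple-quadrupole MS (dynamic MRM) against external calibration curves with within-batch drift correction. Values are means of 2 biological replicates.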

[6] = test system: Clostridium sporogenes DSM 1664; test: fold change of Tryptamine concentration vs plate DMSO controls (fold change (ratio)); higher = more amine produced, active = hit call of the paper (significant change in both replicates, either direction)
Method in brief: as §2

[7] = test system: Ruminococcus gnavus DSM 108212; test: as above
Method in brief: as §2

Escherichia coli IAI1 [8] = test: fold change of Putrescine concentration vs plate DMSO controls (fold change (ratio)); higher = more amine produced, active = hit call of the paper (significant change in both replicates, either direction)
Method in brief: as §2

[9] = test system: Klebsiella aerogenes DSM 30053; test: as above
Method in brief: as §2

Escherichia coli IAI1 [10] = test: fold change of Cadaverine concentration vs plate DMSO controls (fold change (ratio)); higher = more amine produced, active = hit call of the paper (significant change in both replicates, either direction)
Method in brief: as §2

[11] = test system: Klebsiella aerogenes DSM 30053; test: as above
Method in brief: as §2

[12] = test system: Ruminococcus gnavus DSM 108212; test: fold change of 2-Phenylethylamine concentration vs plate DMSO controls (fold change (ratio)); higher = more amine produced, active = hit call of the paper (significant change in both replicates, either direction)
Method in brief: as §2

Row | Structure (SMILES) | growth [1] | growth (Escherichia coli IAI1 [2]) | growth [3] | growth [4] | fold change of Histamine concentration [5] | fold change of Tryptamine concentration [6] | fold change of Tryptamine concentration [7] | fold change of Putrescine concentration (Escherichia coli IAI1 [8]) | fold change of Putrescine concentration [9] | fold change of Cadaverine concentration (Escherichia coli IAI1 [10]) | fold change of Cadaverine concentration [11] | fold change of 2-Phenylethylamine concentration [12]
1 | CC(C(=O)O)c1cccc(Oc2ccccc2)c1 (stereo unspecified) [Fenoprofen calcium salt dihydrate] (20 µM) | 0.882 | 0.997 | 1.04 | 1.21 | 0.981 (inactive) | 0.945 (inactive) | 0.951 (inactive) | 0.976 (inactive) | 0.983 (inactive) | 1.03 (inactive) | 1 (inactive) | 0.937 (inactive)
2 | C[C@]12CCC(=O)C=C1CC[C@@H]1[C@@H]2[C@@H](O)C[C@@]2(C)[C@H]1CC[C@]2(O)C(=O)CO [Hydrocortisone] (20 µM) | 0.958 | 1.03 | 0.985 | 1.03 | 1.04 (inactive) | 1.06 (inactive) | 1.01 (inactive) | 1.04 (inactive) | 1 (inactive) | 1.03 (inactive) | 1 (inactive) | 0.975 (inactive)
3 | CC(C)Cc1ccc(CC(=O)O)cc1 [Ibufenac] (20 µM) | 1.08 | 1.1 | 1.06 | 1.24 | 0.908 (inactive) | 1.04 (inactive) | 1 (inactive) | 1.06 (inactive) | 1.01 (inactive) | 0.994 (inactive) | 1.01 (inactive) | 0.976 (inactive)
4 | COc1cc(C(=O)N2CCOCC2)cc(OC)c1OC [Trimetozine] (20 µM) | 0.932 | 0.972 | 0.986 | 1.05 | 0.989 (inactive) | 1.05 (inactive) | 1.04 (inactive) | 1.12 (inactive) | 0.998 (inactive) | 0.99 (inactive) | 1 (inactive) | 1.04 (inactive)
5 | Cc1ccc(O)c([C@H](CCN(C(C)C)C(C)C)c2ccccc2)c1 [Tolterodine tartrate] (20 µM) | 0.996 | 1.24 | 1.04 | 1.14 | 0.956 (inactive) | 1.01 (inactive) | 0.997 (inactive) | 1.27 (inactive) | 1.01 (inactive) | 0.926 (inactive) | 1 (inactive) | 0.994 (inactive)
6 | NS(=O)(=O)c1cc2c(cc1Cl)NCNS2(=O)=O [Hydrochlorothiazide] (20 µM) | 0.895 | 1.06 | 0.998 | 1.03 | 1.06 (inactive) | 0.949 (inactive) | 1.11 (inactive) | 1.04 (inactive) | 1 (inactive) | 0.915 (inactive) | 1.11 (inactive) | 1.27 (active)
7 | CC(=O)OCC(=O)[C@@]1(O)CC[C@H]2[C@@H]3CCC4=CC(=O)C=C[C@]4(C)[C@@]3(F)[C@@H](O)C[C@@]21C [Isoflupredone acetate] (20 µM) | 0.985 | 1.02 | 0.983 | 1 | 1.09 (inactive) | 1.03 (inactive) | 1.1 (inactive) | 1 (inactive) | 1.03 (inactive) | 0.988 (inactive) | 1.11 (inactive) | 1.22 (inactive)
8 | C#C[C@]1(OC(C)=O)CC[C@H]2[C@@H]3CCC4=CC(=NO)CC[C@@H]4[C@H]3CC[C@@]21CC (mixture of isomers) [Norgestimate] (20 µM) | 1.25 | 0.998 | 1.01 | 0.991 | 1.01 (inactive) | 0.656 (inactive) | 0.888 (inactive) | 1.05 (inactive) | 0.985 (inactive) | 1.02 (inactive) | 0.993 (inactive) | 0.905 (inactive)
9 | CC(CCc1ccc(O)cc1)NCCc1ccc(O)c(O)c1 (stereo unspecified) [Dobutamine hydrochloride] (20 µM) | 1.01 | 0.997 | 0.99 | 0.938 | 1.12 (inactive) | 1 (inactive) | 1.02 (inactive) | 0.998 (inactive) | 1.01 (inactive) | 0.971 (inactive) | 0.973 (inactive) | 1.04 (inactive)
10 | CC(C)=C/C(C)=N/Nc1nncc2ccccc12 [Budralazine] (20 µM) | 1.12 | 1.05 | 0.989 | 0.98 | 1.03 (inactive) | 0.98 (inactive) | 0.994 (inactive) | 0.992 (inactive) | 1.02 (inactive) | 0.963 (inactive) | 1 (inactive) | 0.969 (inactive)
11 | C[C@@H](NCCCc1cccc(C(F)(F)F)c1)c1cccc2ccccc12 [Cinacalcet hydrochloride] (20 µM) | 0.918 | 1.02 | 1.03 | 1.2 | 0.977 (inactive) | 0.995 (inactive) | 0.807 (inactive) | 1.11 (inactive) | 1.01 (inactive) | 0.693 (inactive) | 0.999 (inactive) | 0.946 (inactive)
12 | COc1ccc(CNc2nc(N3CCC[C@H]3CO)ncc2C(=O)NCc2ncccn2)cc1Cl [Avanafil] (20 µM) | 0.96 | 0.981 | 0.99 | 0.992 | 1.01 (inactive) | 0.958 (inactive) | 1.01 (inactive) | 1.04 (inactive) | 1 (inactive) | 1.02 (inactive) | 0.991 (inactive) | 1.01 (inactive)
13 | Cc1cccc(N(C)C(=S)Oc2ccc3ccccc3c2)c1 [Tolnaftate] (20 µM) | 1.02 | 0.997 | 0.984 | 0.839 | 0.984 (inactive) | 1.04 (inactive) | 1.06 (inactive) | 1.04 (inactive) | 1.01 (inactive) | 1 (inactive) | 1 (inactive) | 1.04 (inactive)
14 | CCOc1nc2cccc(C(=O)O)c2n1Cc1ccc(-c2ccccc2-c2nnn[nH]2)cc1 [Candesartan] (20 µM) | 1.16 | 0.982 | 1.01 | 1.19 | 0.965 (inactive) | 1.04 (inactive) | 0.975 (inactive) | 0.981 (inactive) | 1 (inactive) | 1.03 (inactive) | 1.01 (inactive) | 0.947 (inactive)
15 | C[C@H]1C[C@H]2[C@@H]3CCC4=CC(=O)C=C[C@]4(C)[C@@]3(F)[C@@H](O)C[C@]2(C)[C@@]1(O)C(=O)CO [Betamethasone] (20 µM) | 1.02 | 1.02 | 1.13 | 1.11 | 0.976 (inactive) | 0.979 (inactive) | 1.01 (inactive) | 1.07 (inactive) | 1.01 (inactive) | 1.04 (inactive) | 1.02 (inactive) | 0.968 (inactive)
16 | CCCCCCNC(=O)n1cc(F)c(=O)[nH]c1=O [Carmofur] (20 µM) | 0.985 | 0.886 | 0.963 | 0.862 | 0.726 (active) | 0.872 (inactive) | 0.983 (inactive) | 0.508 (active) | 0.936 (inactive) | 0.91 (inactive) | 0.974 (inactive) | 1.01 (inactive)
17 | O=C(CCCN1CCC(O)(c2ccc(Br)cc2)CC1)c1ccc(F)cc1 [Bromperidol] (20 µM) | 0.952 | 0.965 | 0.953 | 0.813 | 1.02 (inactive) | 1.02 (inactive) | 0.916 (inactive) | 0.99 (inactive) | 1 (inactive) | 0.913 (inactive) | 0.998 (inactive) | 0.949 (inactive)
18 | NCCc1c[nH]cn1 [Histamine dihydrochloride] (20 µM) | 0.927 | 1.16 | 1.01 | 0.893 | 1.05 (inactive) | 1.05 (inactive) | 1.06 (inactive) | 1.16 (inactive) | 1.02 (inactive) | 0.952 (inactive) | 0.992 (inactive) | 1.05 (inactive)
19 | C=CCOC(Cn1ccnc1)c1ccc(Cl)cc1Cl (stereo unspecified) (20 µM) | 1.09 | 0.991 | 1.02 | 0.883 | 0.976 (inactive) | 1.08 (inactive) | 1 (inactive) | 0.942 (inactive) | 0.941 (inactive) | 0.909 (inactive) | 1.06 (inactive) | 1.07 (inactive)
20 | CC(=O)N(CC(O)CO)c1c(I)c(C(=O)NCC(O)CO)c(I)c(C(=O)NCC(O)CO)c1I (stereo unspecified) [Iohexol] (20 µM) | 1 | 1.02 | 1.04 | 0.911 | 0.958 (inactive) | 0.975 (inactive) | 1.01 (inactive) | 1.02 (inactive) | 0.997 (inactive) | 0.992 (inactive) | 1 (inactive) | 1.01 (inactive)
21 | COc1cc2nc(N3CCN(C(=O)C4CCCO4)CC3)nc(N)c2cc1OC (stereo unspecified) [Terazosin hydrochloride] (20 µM) | 1.07 | 1.02 | 1 | 0.977 | 1.08 (inactive) | 1.03 (inactive) | 0.952 (inactive) | 0.936 (inactive) | 1.03 (inactive) | 1 (inactive) | 1.01 (inactive) | 0.948 (inactive)
22 | OCCOCCN1CCN(C(c2ccccc2)c2ccc(Cl)cc2)CC1 (stereo unspecified) [Hydroxyzine dihydrochloride] (20 µM) | 1.07 | 1.01 | 1.05 | 0.906 | 0.909 (inactive) | 1.01 (inactive) | 1.02 (inactive) | 0.98 (inactive) | 0.966 (inactive) | 0.968 (inactive) | 1.02 (inactive) | 1.06 (inactive)
23 | CCN(CC)CCOc1ccc(C(=C(Cl)c2ccccc2)c2ccccc2)cc1 [(Z,E) Clomiphene citrate] (20 µM) | 1.06 | 1 | 1.02 | 1.01 | 0.973 (inactive) | 1.05 (inactive) | 0.655 (active) | 0.961 (inactive) | 0.981 (inactive) | 0.955 (inactive) | 1.01 (inactive) | 0.804 (inactive)
